# The entries come from a sample that favours the strongest signals as a whole.
# B1: T7P4 (Tuber borchii) (protein)
# chain: GSHIGPYMSFYASSEDVRTIEEGGRTWLVGRARRADGSWQDIKLDLDNIIGNRDGHLTWGEQNFTQSASDIRFNFEGSNVPVLRAKLRNAAGGEQESDLNLGERLTNNNGDLVFN
# Columns and labels:
# Experiment in all cases: glycan array binding signal (z-score within array); higher = stronger binding
# Settings in all cases: glycan notation: IUPAC condensed, linker removed
# [1] = target: Fuc(a1-2)Gal(b1-3)GalNAc(b1-3)Gal(b1-4)Glc
# In short: (§1)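 The binding signal is a Z-score computed within each array and averaged over linkers. Arrays of the same protein sequence at different concentrations or buffers were also averaged together. Data originate from 3228 arrays in the Consortium for Functional Glycomics database, kept only where the protein sequence was available.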
# [2] = target: Fuc(a1-2)Gal(b1-3)GlcNAc(b1-3)Gal(b1-4)Glc
# In short: as §1
# Fuc(a1-2)Gal(b1-4)GlcNAc = target: Fuc(a1-2)Gal(b1-4)GlcNAc
# In short: as §1
# Gal(a1-3)Gal(b1-4)Glc = target: Gal(a1-3)Gal(b1-4)Glc
# In short: as §1
# [3] = target: Gal(b1-3)GalNAc(b1-3)Gal(b1-4)Glc
# In short: as §1
# [4] = target: Gal(b1-3)[Fuc(a1-4)]GlcNAc(b1-3)Gal(b1-4)GlcNAc
# In short: as §1
# [5] = target: Gal(b1-3)[Neu5Ac(a2-6)]GalNAc
# In short: as §1
# [6] = target: Gal(b1-3)[Neu5Ac(a2-6)]GlcNAc(a1-4)Gal(b1-4)Glc
# In short: as §1
# [7] = target: Gal(b1-3)[Neu5Ac(a2-6)]GlcNAc(b1-6)Gal(b1-4)Glc
# In short: as §1
# [8] = target: Gal(b1-3)[Neu5Ac(b2-6)]GalNAc
# In short: as §1
# [9] = target: Gal(b1-4)GlcNAc(b1-3)Gal(b1-4)Glc
# In short: as §1
# [10] = target: Gal(b1-4)GlcNAc(b1-6)GalNAc
# In short: as §1
# Gal3S(b1-4)Glc = target: Gal3S(b1-4)Glc
# In short: as §1
# Gal4S(b1-4)GlcNAc = target: Gal4S(b1-4)GlcNAc
# In short: as §1
# GalNAc(a1-3)Gal = target: GalNAc(a1-3)Gal
# In short: as §1
# [11] = target: GlcNAc(b1-2)Gal(b1-3)GlcNAc
# In short: as §1
# [12] = target: Man(a1-2)Man(a1-3)[Man(a1-6)]Man(a1-6)[Man(a1-2)Man(a1-3)]Man(b1-4)GlcNAc(b1-4)GlcNAc
# In short: as §1
# [13] = target: Man(a1-3)[Man(a1-6)]Man(a1-6)[Man(a1-2)Man(a1-3)]Man(b1-4)GlcNAc(b1-4)GlcNAc
# In short: as §1
# [14] = target: Man(a1-3)[Man(a1-6)]Man(b1-4)GlcNAc(b1-4)GlcNAc
# In short: as §1
# [15] = target: Neu5Ac(a2-3)Gal(b1-4)GlcNAc6S
# In short: as §1
# [16] = target: Neu5Ac(a2-3)Gal6S(b1-4)GlcNAc
# In short: as §1
# [17] = target: Neu5Ac(a2-8)Neu5Ac(a2-8)Neu5Ac(a2-8)Neu5Ac(a2-3)[GalNAc(b1-4)]Gal(b1-4)Glc
# In short: as §1
binder,measurement,setting,value
B1,glycan array binding signal (z-score),[1],6.04
same,glycan array binding signal (z-score),[2],5.88
same,glycan array binding signal (z-score),Fuc(a1-2)Gal(b1-4)GlcNAc,-0.207
same,glycan array binding signal (z-score),Gal(a1-3)Gal(b1-4)Glc,-0.222
same,glycan array binding signal (z-score),[3],5.7
same,glycan array binding signal (z-score),[4],-0.207
same,glycan array binding signal (z-score),[5],-0.213
same,glycan array binding signal (z-score),[6],5.89
same,glycan array binding signal (z-score),[7],5.74
same,glycan array binding signal (z-score),[8],-0.16
same,glycan array binding signal (z-score),[9],2.77
same,glycan array binding signal (z-score),[10],-0.221
same,glycan array binding signal (z-score),Gal3S(b1-4)Glc,-0.008
same,glycan array binding signal (z-score),Gal4S(b1-4)GlcNAc,-0.202
same,glycan array binding signal (z-score),GalNAc(a1-3)Gal,-0.215
same,glycan array binding signal (z-score),[11],0.204
same,glycan array binding signal (z-score),[12],-0.213
same,glycan array binding signal (z-score),[13],-0.223
same,glycan array binding signal (z-score),[14],-0.226
same,glycan array binding signal (z-score),[15],-0.208
same,glycan array binding signal (z-score),[16],-0.213
same,glycan array binding signal (z-score),[17],-0.223

# — the supplement of paper PMC8728848
